Source: PubChem (several laboratories)
AMPAR-TARP mod: modulators of AMPA receptor GluA2-stargazin complexes; O88602+P19491; HEK293 GluA2+stargazin, membrane potential dye (FDSS), glutamate EC50; hits were called plate by plate, in both directions; calls only at 30 µM; 3.5% of 40,000 active; AID 1259245;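 active = any of four per-well response measures lying three or more SD from its plate-wide compound average, in either direction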
GIRK2 activator: Activators of human GIRK2-containing channels; P48051; HEK293 GIRK2/NPY4 cells, thallium flux fluorescence; activation (% efficacy), % for hits at 37.5 µM; 34,000 tested, under 10 active; AID 1259324;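 active = primary screen hit, no activity in plain HEK293 cells, and in GIRK2-only cells above 5% efficacy rising with concentration; inactive = the rest, including fluorescent compounds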;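 note: efficacy is normalized control-subtracted fluorescence 15 s after thallium addition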
Target sequence (P48051 whole entry, looked up): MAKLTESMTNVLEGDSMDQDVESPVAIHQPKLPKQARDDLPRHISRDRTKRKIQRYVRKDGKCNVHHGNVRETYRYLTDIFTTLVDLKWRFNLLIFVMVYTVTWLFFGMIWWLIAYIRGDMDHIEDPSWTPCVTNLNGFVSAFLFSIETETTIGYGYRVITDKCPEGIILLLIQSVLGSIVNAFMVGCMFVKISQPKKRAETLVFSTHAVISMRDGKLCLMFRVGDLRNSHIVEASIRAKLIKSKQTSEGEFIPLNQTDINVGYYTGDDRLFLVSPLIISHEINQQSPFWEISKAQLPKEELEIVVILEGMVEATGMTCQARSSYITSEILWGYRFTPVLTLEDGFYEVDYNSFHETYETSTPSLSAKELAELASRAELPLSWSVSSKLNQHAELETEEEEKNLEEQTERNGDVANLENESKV
Starred values were filed as active, the others as inactive; ! = a repeat was not active; [ ] = remark or other dose. The entries come from a sample that favours hits as a whole.

O=C(NCc1cccc2ccccc12)N(Cc1ccccn1)Cc1ccco1 was read as GIRK2 activator inactive.
For Cc1cc(-c2nnc(NC(=O)c3ccc(Cl)s3)o2)nn1C the results were AMPAR-TARP mod inactive and GIRK2 activator inactive.
CCOc1cn(-c2ccc(F)cc2)nc1C(=O)N1CCCCC1 was read as AMPAR-TARP mod inactive and GIRK2 activator inactive.
Screening Cc1nccn1-c1ccc(N2CCCC(C(=O)NCc3ccc(F)cc3)C2)nn1 (stereo not given) returned AMPAR-TARP mod inactive and GIRK2 activator inactive.
Screening Cc1ccc(CC(=O)Nc2sccc2C(N)=O)cc1 returned AMPAR-TARP mod inactive and GIRK2 activator inactive.
Screening COc1cc(C)c(C)cc1S(=O)(=O)Nc1ccc2c(c1)CC(=O)N2 returned AMPAR-TARP mod inactive.
`Cc1nn(-c2nc3c(c(=O)n(CCN4CCOCC4)c(=O)n3C)n2C)c(C)c1C` gave AMPAR-TARP mod inactive.
For Cc1ccc(N2CCCn3c2nc2c3c(=O)n(CC(N)=O)c(=O)n2C)c(C)c1 the results were AMPAR-TARP mod inactive.
`COc1ccccc1-c1nnc(NC(=O)c2ccccc2)o1` gave AMPAR-TARP mod inactive.
`O=C(NCCNC(=O)c1ccccc1C(F)(F)F)c1ccc(NC(=O)C2CC2)cc1` gave AMPAR-TARP mod inactive and GIRK2 activator inactive.
Screening O=C(NCC(O)(c1ccccc1)C(F)(F)F)c1c(F)cccc1F (stereo not given) returned AMPAR-TARP mod inactive and GIRK2 activator inactive.
For CCCn1c(=O)c2c(nc3n(-c4cccc(OC)c4)c(C)c(C)n23)n(C)c1=O the results were AMPAR-TARP mod inactive.
`Cc1ccc(CNC(=O)Cn2cnc(-c3ccc(C)cc3)cc2=O)cc1` gave AMPAR-TARP mod inactive and GIRK2 activator inactive.
`O=C(N1CCC(Cn2cccn2)CC1)C1(c2ccc(Cl)cc2)CCCC1` gave AMPAR-TARP mod active and GIRK2 activator inactive.
For COc1cc2cc(CNc3ccccc3)c(=O)n(CC(=O)Nc3cccc(Cl)c3C)c2cc1OC the results were AMPAR-TARP mod active.
Screening Cc1ccc(S(=O)(=O)N2CCCc3cc(NC(=O)Oc4ccccc4)ccc32)cc1 returned AMPAR-TARP mod active.
`CCc1nc2sc(C(c3ccc(Cl)cc3Cl)N3CCCCC3)c(O)n2n1` (stereo not given) gave AMPAR-TARP mod inactive and GIRK2 activator inactive.
`COc1ccc(S(=O)(=O)Nc2nc3ccccc3nc2NCCC2=CCCCC2)cc1` gave AMPAR-TARP mod inactive.
For CCN1CC(c2nc3ccccc3n2CC(=O)N2CCCCC2)CC1=O (stereo not given) the results were GIRK2 activator inactive.
Screening O=C(CC1CCCC1)Nc1nc(CSCc2ccc(F)cc2)cs1 returned AMPAR-TARP mod active and GIRK2 activator inactive.
For O=C(CCc1csc(NC(=O)c2ccc[nH]c2=O)n1)NCc1ccc2c(c1)OCO2 the results were AMPAR-TARP mod inactive and GIRK2 activator inactive.
Cc1cc(C)c2c(n1)nn1c(N3CCCCC3)cc(C)nc21 was read as AMPAR-TARP mod active and GIRK2 activator inactive.
`CCCn1c(C2CC(=O)N(CCc3ccccc3)C2)nc2ccccc21` (stereo not given) gave AMPAR-TARP mod active.
CCc1nnc(NS(=O)(=O)c2ccc(NC(=O)c3c(F)cccc3F)cc2)s1 was read as AMPAR-TARP mod inactive.
CC(=O)c1sc(=Nc2ccccc2Cl)n(CCCN2CCOCC2)c1C was read as AMPAR-TARP mod active and GIRK2 activator inactive.
For COc1ccc(CCNC(=O)CC2CCCCN2S(=O)(=O)c2ccc(OC)cc2)cc1 (stereo not given) the results were AMPAR-TARP mod inactive.
O=C(NCC(O)(c1cccs1)C1CC1)NC1CCCCC1 (stereo not given) was read as AMPAR-TARP mod active and GIRK2 activator inactive.
Screening O=C(NCc1ccccc1)N1CCN(c2ccc3nnc(-c4ccco4)n3n2)CC1 returned AMPAR-TARP mod active and GIRK2 activator inactive.
NC(=O)CSc1nc(-c2ccccc2)c(NC(=O)c2ccc3c(c2)OCO3)s1 was read as AMPAR-TARP mod inactive and GIRK2 activator inactive.
`CSc1ccccc1CN1CCC(CNC(=O)c2ccccn2)CC1` gave AMPAR-TARP mod active and GIRK2 activator inactive.
Screening O=C(NCCC(O)c1ccco1)C(=O)Nc1ccc(OC(F)(F)F)cc1 (stereo not given) returned AMPAR-TARP mod inactive and GIRK2 activator inactive.
`COc1cc(-c2c(NC(=O)c3ccco3)sc3ccccc3c2=O)cc(OC)c1OC` gave AMPAR-TARP mod active and GIRK2 activator inactive.
CN(C)C(CNC(=O)C1(c2ccccc2)CCOCC1)c1cccs1 (stereo not given) was read as AMPAR-TARP mod inactive and GIRK2 activator inactive.
CC(C)CCN1C(=O)C(C)(C)COc2ccc(NC(=O)c3cc(=O)c4ccccc4o3)cc21 was read as AMPAR-TARP mod active and GIRK2 activator inactive.
Screening COc1ncccc1C(=O)Nc1onc2c1CSC2 returned AMPAR-TARP mod active and GIRK2 activator inactive.
`CN(CCCC(=O)NCCCO)S(=O)(=O)c1ccc2c(c1)C(=O)c1ccccc1C2=O` gave AMPAR-TARP mod inactive.
`COc1ccc(S(=O)(=O)N2CCSC2c2ccc(Br)cc2)cc1` (stereo not given) gave AMPAR-TARP mod inactive.
Screening Cc1cc(NC(=O)C(=O)NCC2(c3cccs3)CCCC2)c2ccccc2n1 returned GIRK2 activator 6.0%*[75 µM].
For Cc1cc(-c2nnc(NC(=O)c3ccc(S(=O)(=O)N(C)C)cc3)o2)nn1C the results were AMPAR-TARP mod active and GIRK2 activator inactive.
`CCOc1ccc2ccccc2c1C(=O)NCC1COC2(CCCCC2)O1` (stereo not given) gave AMPAR-TARP mod active and GIRK2 activator inactive.
O=C(NCC1(c2ccccc2)CCOCC1)c1ccccc1C(F)(F)F was read as AMPAR-TARP mod inactive and GIRK2 activator inactive.
COC(=O)c1ccc2c(=O)n(Cc3ccc(C(=O)NC4CCCC4)cc3)c(=S)[nH]c2c1 was read as AMPAR-TARP mod inactive and GIRK2 activator inactive.
`CC1CCN(c2ccc(N3CCN(C(=O)c4ccc(Cl)c([N+](=O)[O-])c4)CC3)nn2)CC1` gave AMPAR-TARP mod inactive and GIRK2 activator inactive.
`CN(C1CCCC1)S(=O)(=O)c1ccc(C(=O)Nc2sc3c(c2C(N)=O)CCCC3)cc1` gave AMPAR-TARP mod inactive.
`Cc1ccc(N2CCN(c3ccc(S(=O)(=O)c4ccccc4)nn3)CC2)c(C)c1` gave AMPAR-TARP mod inactive and GIRK2 activator inactive.
Screening COc1ccc(CC(=O)Nc2nc(-c3ccc(OC)cc3)cs2)cc1 returned AMPAR-TARP mod inactive.
For COC(=O)CN1CCN(c2nc3c(c(=O)[nH]c(=O)n3C)n2CCc2ccccc2)CC1 the results were AMPAR-TARP mod inactive.
For COc1ccccc1OCC(O)CN1C(C)(C)CC(O)CC1(C)C (stereo not given) the results were AMPAR-TARP mod inactive and GIRK2 activator inactive.
`COc1ccc(CCC(=O)Nc2ccc(CC(=O)N3CCCC3)cc2)cc1` gave AMPAR-TARP mod inactive and GIRK2 activator inactive.
For COc1ccc2nc(N(CCN3CCOCC3)C(=O)c3ccc(Cl)s3)sc2c1 the results were AMPAR-TARP mod active.
